Screens from PubChem BioAssay.
p97 ATPase inh: inhibitors of human p97 ATPase; recombinant p97 ATPase, Kinase-Glo ATP luminescence, 3 h; inhibition, % at 8 µM; hit rate 0.42% among 220,000; in the data active means inhibition above about 15%;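 further: 0% = DMSO vehicle and 100% = wells lacking enzyme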
S1P3 antag: S1P3 (human) receptor antagonism; inhibition, % at 4.98 µM; hit rate 0.27% among 170,000; CHO S1P3 NFAT-BLA reporter, FRET fluorescence, antagonist mode; Q99500;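 active means inhibition above the plate cutoff, the mean inhibition of test wells on that plate plus 3 SD, cut at about 28% in these data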;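 further: cells challenged with S1P at its EC80 of 0.8 µM; blue over green emission ratio from cleaved BLA substrate after 4 h stimulation; 0% = S1P-stimulated wells and 100% = unstimulated DMSO-only wells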
Redox H2O2 prof: compounds producing H2O2 with reducing agent – biochemical, NIH compound library profiling, artefact control for MLSCN library redox annotation, primary screen; activation, % at 10 µM; hit rate 0.03% among 200,000; DTT-dependent redox cycling H2O2, phenol red/HRP absorbance; 100% = 100 µM peroxide control, 0% = buffer;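 active means activation of at least 50% relative to the plate's high and low controls in the primary single-dose screen; inactive means activation below 50%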;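 further: compound incubated with DTT at 0.8 mM final as the reducing agent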
G6PDH counter-1: counter-screen for G6PDH assay hits: L. mesenteroides G6PDH inhibition. AID 1020. hit rate 0.12% among 200,000. inhibition, % at 5 µM. Purified L. mesenteroides G6PDH, diaphorase/resazurin coupled fluorescence, 45 min; in the data active means inhibition above about 50%
TbHK1 inh: T. brucei hexokinase 1 inhibition | hit rate 0.11% among 220,000 | inhibition, % at 10 µM | AID 1430 | recombinant TbHK1, G6PDH-coupled NADH A340;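 active means inhibition of 50% or more in the single-dose primary screen; inactive means inhibition below 50%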
DTT redox conf: generates H2O2 by DTT-dependent redox cycling, confirmed in dose response; shares compounds with Redox H2O2 prof; phenol red-HRP absorbance; EC50, µM; hit rate 40% among 60; AID 1234;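 active means EC50 under a set limit for hydrogen peroxide production with the reducing agent DTT present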
G6PDH counter-2: counter-screen for TbHK1 inhibitors: Leuconostoc G6PDH inhibition; shares compounds with TbHK1 inh; purified G6PDH, NADH absorbance, 1 h; inhibition, % at 10 µM; hit rate 7% among 210;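 active means at least 50% inhibition in the glucose-6-phosphate dehydrogenase coupled counterscreen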
TbHK1 confirm: T. brucei hexokinase 1 inhibition, rescreen | shares compounds with TbHK1 inh | recombinant TbHK1, G6PDH-coupled NADH A340 absorbance | inhibition, % at 10 µM | hit rate 10% among 210;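 active means inhibition of at least 50% in both of the two screening runs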;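 further: 0% and 100% set by the maximum and minimum signal control wells on each plate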
p97 inh conf: confirmation of human p97 ATPase inhibitors; shares compounds with p97 ATPase inh; recombinant p97 ATPase, Kinase-Glo ATP luminescence; hit rate 44% among 760; inhibition, % at 8 µM;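 active means percent inhibition of p97 ATPase above a set limit, the primary screen's mean plus 3 SD, cut at about 15% in these data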;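 further: 0% = DMSO wells and 100% = wells lacking p97 protein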
Active calls of the source: *; ? = inconclusive; . = no result given. Sampled rows, rich in hits. Any-hit rate of the full collection: about 0.84%.

SMILES	p97 ATPase inh	S1P3 antag	Redox H2O2 prof	G6PDH counter-1	TbHK1 inh	G6PDH counter-2	TbHK1 confirm	others
O=C(Nc1ccc(Cl)cc1)c1ccncc1	0	.	0	1	-4	.	.
O=C(COc1ncnc2cc([N+](=O)[O-])ccc12)NC(=O)NC1CCCCC1	0	3	0	1	-11	.	.
Cc1ccc(N2C(=O)CSC2c2cccnc2)cc1F (configuration not stated)	1	-41	0	2	55*	-2	2
COc1ccc(C2(C)NC(=O)N(Cc3cc(Cl)cc4c3OCOC4)C2=O)cc1OC (configuration not stated)	-3	8	-1	2	53*	-8	-1
Cc1nc2nc(-c3ccccc3)cc(=O)n2[nH]1	-8	-31	0	12	55*	-3	1
O=C(COC(=O)Cn1[nH]c(=O)c2ccccc2c1=O)Nc1ccc2c(c1)OCO2	6	-17	0	5	1	.	.
COCCNC(=O)CN(Cc1ccc2c(c1)OCO2)C(=O)CCC(=O)Nc1nccs1	1	-3	0	-13	53*	-13	-1
C=CCN1C(=O)C(C)(C)Nc2ccccc21	4	-10	2	0	1	.	.
COc1ccc(CC/C(=N\O)C2(O)CCCCC2)cc1	4	-4	2	8	74*	-4	4
CCS(=O)(=O)N1CCC(C(=O)NCCN2CCN(Cc3ccccc3)CC2)CC1	0	-13	0	16	50*	-6	7
NC(=O)C1CCN(C(=O)CN(c2cccc(C(F)(F)F)c2)S(=O)(=O)c2ccccc2)CC1	3	-12	2	2	52*	-7	0
Cc1c(C(c2cccc([N+](=O)[O-])c2O)c2c(C)n(C)n(-c3ccccc3)c2=O)c(=O)n(-c2ccccc2)n1C	-2	.	1	2	-2	.	.
CCOc1ccc(N2C(=O)Nc3ccccc3C2(O)C(=O)NCc2ccc(C)cc2)cc1 (configuration not stated)	0	6	-1	-4	-6	.	.
COc1cccc(C2=NOC(C(=O)Nc3cc(OC)c(OC)c(OC)c3)C2)c1 (configuration not stated)	-3	-4	1	2	65*	-8	-2
CCOc1ccccc1C(=O)NCC(=O)OCC(=O)N1C(C)CCCC1C (configuration not stated)	-1	-4	3	-1	4	.	.
CCC1(C)Cc2c(C#N)c(N)n(-c3ccccc3)c(=S)c2CO1 (configuration not stated)	6	1	0	19	-3	.	.
COC(=O)c1ccccc1NC(=O)CCS(=O)(=O)c1ccc(Br)cc1	-2	1	-1	1	62*	-6	67*
CC(NC(=O)COC(=O)c1ccc([N+](=O)[O-])s1)c1ccccc1 (configuration not stated)	6	0	114*	15	-4	.	.	DTT redox conf=>50
O=C1CCC(C(=O)NCCCn2ccnc2)N1 (configuration not stated)	3	-18	0	-9	58*	-1	2
Cn1nc(-c2ccc(Cl)cc2)nc2c(=O)n(C)c(=O)nc1-2	38*	.	170*	61*	79*	66*	57*	DTT redox conf=0.89*;p97 inh conf=41*
O=C1OC(N2CCN(C(=O)C3CCCO3)CC2)c2ccccc21 (configuration not stated)	1	-35	-2	3	63*	-3	3
COC(=O)Nc1ccc2c(c1)N(C(=O)CCN1CCN3CCCC3C1)c1ccccc1CC2 (configuration not stated)	10	0	-2	-2	-2	.	.
CCC1(C)Cc2c(C#N)c(N)sc(=S)c2CO1 (configuration not stated)	2	.	2	14	83*	73*	?
O=C(O)c1cnc(N2CCOCC2)nc1	-1	-1	0	4	5	.	.
CCOc1cccc2c1OC1(C)CC2NC(=O)N1c1cccc(F)c1 (configuration not stated)	3	-14	2	4	57*	-5	-1
SMILES	p97 ATPase inh	S1P3 antag	Redox H2O2 prof	G6PDH counter-1	TbHK1 inh	G6PDH counter-2	TbHK1 confirm	others
O=C1C=CC(=O)N1c1ccc(I)cc1Cl	6	-7	.	.	0	.	.
Cc1ccc(CNc2cc(-c3nn4c(C)nnc4s3)ccc2C)s1	-4	1	0	-2	8	.	.
COc1ccc(N(Cc2cc3ccccc3[nH]c2=O)S(=O)(=O)c2ccccc2)cc1	3	1	.	.	-7	.	.
CC1(C(=O)CSc2n[nH]c(-c3ccccc3Cl)n2)CCC(=O)O1 (configuration not stated)	6	.	0	-2	67*	-11	-2
CCOCCCNC(=O)C(NC(=O)c1cnccn1)c1ccc(C)cc1 (configuration not stated)	-4	.	0	2	55*	-5	3
O=C(CCCOc1ccccc1)Nc1ncccn1	-3	-16	-1	14	1	.	.
CCCc1cc2c(cc1NC(=O)c1ccc(C(C)(C)C)cc1)OCO2	-7	-30	0	-3	13	.	.
NC(=O)C1CCN(C2CC(=O)N(c3cccc(F)c3)C2=O)CC1 (configuration not stated)	2	-18	1	-2	61*	-1	2
COc1ccccc1N1CCN(C(=O)C2CCCO2)CC1 (configuration not stated)	3	-6	3	11	-6	.	.
O=c1nc2c(O)cccn2c2c1c(=O)[nH]c1ccccc12	12	-1	0	-8	56*	45	70*
Cn1c(SCc2ccc(C#N)cc2)nnc1-c1cccc(Cl)c1	-2	-6	-1	4	55*	-12	20
O=C(C1CCCO1)N1CCN(c2ncccn2)CC1 (configuration not stated)	2	19	1	5	56*	-9	-4
N#Cc1ccccc1NC(=O)C1SC(=Nc2ccccc2)C(C(=O)Nc2ccc(Cl)cc2)=C1N (configuration not stated)	9	-4	0	3	-8	.	.
CCc1cccc(NC(=O)C2CCCC2)c1	-5	14	1	0	-2	.	.
CC(C)Sc1nc(-c2cccs2)nc2c1c(=O)n(C)c(=O)n2C	-1	-14	0	-3	1	.	.
O=C(CSc1nnc2scc(-c3ccccc3)n12)N1CCN(Cc2ccccc2)CC1	0	22	2	0	-2	.	.
O=C1C(=O)N(CCN2CCOCC2)C(c2cccnc2)/C1=C(/O)c1ccccc1 (configuration not stated)	9	2	0	2	-9	.	.
COC(=O)Cc1cc(=O)[nH]c(/N=C(\N)Nc2ccc(C)cc2)n1	0	.	0	-2	17	.	.
COc1ccc(O)c(/C=N/N2CCOCC2)c1	-1	-20	.	.	-29	.	.
CC(C)(C)OC(=O)N1CCC(C(=O)N[C@H](Cc2ccccc2)C(=O)O)CC1	5	-21	2	-8	-3	.	.
